Results taken from PubChem BioAssay AID1259417 (TB Discovery Research, Infectious Disease Research Institute, 2018).
The whole screen tested about 1,100 compounds, of which about 760 (69%) were called active. The rule behind the calls is not given here. So high a share suggests a set chosen from earlier hits. This is one part of the list.

Assay: M. tuberculosis growth inhibition, HTS (AID 1259417);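 note: bacteria grown with compound for 5 days at 37 °C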
Conditions: stronger effect = higher value, concentration not given here
[1] = M. tuberculosis DsRed fluorescence growth inhibition
[2] = M. tuberculosis growth inhibition

Row | SMILES | inhibition [1] | inhibition [2]
1 | COC(=O)CSc1nnc(NC(=O)c2ccc(C(C)(C)C)cc2)s1 | 99.1% (active) | 98.3%
2 | Cc1ccc(NC(=O)c2cc3cc(Cl)cc(Cl)c3oc2=O)c(C)c1 | 9.67% (active) | 43.2%
3 | CCC(C)Oc1ccc(C(=O)NC(=S)Nc2ccc3c(c2)COC3=O)cc1 (configuration not stated) | 30.7% (active) | 25.2%
4 | CCc1cccc2sc(N(CCCn3ccnc3)C(=O)C=Cc3cccs3)nc12 | 97.8% (active) | 99.1%
5 | Cc1ccc(NC(=O)c2ccc(OCC(=O)OC3CCCCC3)cc2)cc1 | 53.4% (active) | 78.1%
6 | O=C(Oc1ccccc1Cl)c1ccc(N2CCOCC2)c([N+](=O)[O-])c1 | 0.0336% (inactive) | 13.4%
7 | CS(=O)(=O)Cc1nc2ccccc2oc1=O | 99.8% (active) | 99.5%
8 | Cc1ccc2nc(N(CCCn3ccnc3)C(=O)c3ccco3)sc2c1 | 96.9% (active) | 98.4%
9 | Cc1ccc(Oc2cc(NC(=O)CCCn3nc(C)c([N+](=O)[O-])c3C)cc([N+](=O)[O-])c2)cc1 | 0.414% (inactive) | -13.5%
10 | CCC(C)NCCCOc1ccc(Cl)c2ccccc12 (configuration not stated) | 97.1% (active) | 89.4%
11 | COc1ccc(OCC(=O)Nc2ccc(I)cc2C)cc1 | 22% (active) | 56.8%
12 | O=S1(=O)C=C(Sc2nnc(-c3ccccc3)o2)c2ccccc21 | 100% (active) | 101%
13 | CCN(CC)c1cccc(Oc2nc([N+](=O)[O-])nn2C)c1 | 96.8% (active) | 95.7%
14 | N#Cc1cc2c(ccc3ccccc32)oc1=O | 17.3% (active) | 55.9%
15 | O=C(Nc1nccs1)c1ccc(CSc2ccccc2)o1 | 28.2% (active) | 69.6%
16 | COc1ccc(N2CCN(Cc3nc(N)nc(Nc4ccc(C)c(Cl)c4)n3)CC2)cc1 | 27.3% (active) | 55.4%
17 | Cc1nnc(NC(=O)c2ccc3ccccc3c2)o1 | 98.3% (active) | 99.1%
18 | COc1ccc(-c2nc(NC(=O)c3ccccc3)n[nH]2)cc1OC | 97.2% (active) | 96.7%
19 | Fc1ccc(Nc2nc(-c3ccccn3)cs2)cc1 | 93.9% (active) | 94.1%
20 | CC(NC(=O)c1ccc([N+](=O)[O-])o1)C12CC3CC(CC(C3)C1)C2 (configuration not stated) | 70% (active) | 75.5%
21 | Clc1ccc(COc2ccc3ccccc3c2CNCc2cccnc2)c(Cl)c1 | 73.9% (active) | 65.8%
22 | Cc1ccc2nc(/C(C#N)=C/c3c[nH]c4ccc(Br)cc34)[nH]c2c1 | 19.3% (inactive) | 22.8%

Row | SMILES | inhibition [1] | inhibition [2]
23 | O=C(CSc1nnc(CNc2cccc(Cl)c2)o1)OC1CCCCC1 | 68.9% (active) | 81.6%
24 | CC(=O)N(C)c1ccc(OCC(O)Cn2c3ccc(Cl)cc3c3cc(Cl)ccc32)cc1 (configuration not stated) | 0.0147% (inactive) | -14.7%
25 | COc1cccc(OC)c1C(=O)Nc1ccc(Cl)c(-c2nc3ccccc3s2)c1 | 72.8% (active) | 62.9%
26 | Cn1nc([N+](=O)[O-])nc1Oc1ccc(C(C)(C)C)cc1 | 96.8% (active) | 94.8%
27 | c1ccc2c(NCCc3c[nH]c4ccccc34)c3ccccc3nc2c1 | 27.2% (active) | 59.7%
28 | Cc1cc(Sc2ncnc(N)c2[N+](=O)[O-])ncn1 | 99.4% (active) | 100%
29 | COC(=O)COc1cccc(NC(=O)COc2ccccc2)c1 | 50% (active) | 64.5%
30 | CN(C)C(=S)Nc1nc2ccccc2s1 | 99.7% (active) | 99.8%
31 | Oc1ccc(CSc2ccccc2)c2cccnc12 | 29% (active) | 45.1%
32 | Oc1ccc(Br)cc1-c1nc(-c2cccs2)c(-c2cccs2)[nH]1 | 1.19% (inactive) | -11.5%
33 | COc1ccc(NC(=O)C(Cc2c[nH]c3ccccc23)NC(C)=O)cc1 (configuration not stated) | 93.6% (active) | 90.1%
34 | CCCc1cc(-c2nc(-c3ccc(Br)cc3)cs2)ccn1 | 98.5% (active) | 100%
35 | O=C(NCC1COc2ccccc2O1)c1ccc(NC(=O)C2COc3ccccc3O2)cc1 (configuration not stated) | 0.302% (inactive) | -8.66%
36 | COC(=O)CSc1nc2ccccc2nc1SCC(=O)OC | 11.6% (active) | 37.2%
37 | CCC(=Nc1ccccc1O)C1=C(O)CC(c2ccccc2)CC1=O (configuration not stated) | 98.9% (active) | 98.8%
38 | CCOC(=O)c1cccc(NC(=O)C(Cl)Cl)c1 | 47.5% (active) | 52.3%
39 | CCc1ccc(/C=c2\s/c(=C/C(=O)C(C)(C)C)[nH]c2=O)cc1 | 99.8% (active) | 99.5%
40 | Cc1ccc(Sc2ccc(C=O)o2)cc1 | -0.277% (inactive) | 24.1%
41 | O=C(Nc1ccc(Cl)c(C(F)(F)F)c1)c1csc2c1CCCC2 | 1.18% (inactive) | -27.8%
42 | O=C(C=Cc1cccc(C(F)(F)F)c1)Nc1cccc(C(F)(F)F)c1 | 25.5% (inactive) | 6.54%
43 | CCc1nc2ccccc2n1CC(O)COc1ccc(I)cc1 (configuration not stated) | 99.5% (active) | 100%
44 | Oc1cccc(Nc2nc(NCc3ccccc3)c3ccccc3n2)c1 | -1.72% (inactive) | -16.1%

Row | SMILES | inhibition [1] | inhibition [2]
45 | COc1ccc(N2C(=O)C(F)(F)C2c2ccccc2F)cc1 (configuration not stated) | 33.6% (active) | 75.8%
46 | CCOC(=O)CNC(=O)CSc1ncnc2c1nnn2Cc1ccccc1F | 17.3% (inactive) | 22.5%
47 | O=C(Nc1sc2c(c1C(=O)NCc1ccco1)CCC2)c1ccccc1[N+](=O)[O-] | 3.29% (inactive) | -5.87%
48 | CCOC(=O)c1ccc2nc(C)cc(Nc3ccc(N4CCCCC4)cc3)c2c1 | 100% (active) | 100%
49 | Cc1ccc(-c2nnc(N3CCN(C(=O)c4ccco4)CC3)c3ccccc23)cc1 | 3.3% (inactive) | -1.04%
50 | COc1ccc(OC)c(NC(=O)c2cc3cc(Cl)ccc3oc2=O)c1 | 12.1% (inactive) | 21.1%
51 | CCc1cc2c(=O)c(-c3ccc(OC)cc3)coc2cc1OCC(=O)OC | 63.7% (active) | 86.9%
52 | Cc1scc(C(=O)NCc2ccco2)c1-c1ccccc1 | 2.71% (inactive) | 6.55%
53 | CCOc1ccc(C(=O)Nc2ccc(N3CCN(C(=O)c4cccs4)CC3)c(Cl)c2)cc1Br | 14.9% (inactive) | -6.08%
54 | COc1ccc(C(=O)Oc2ccc(C(=O)OCc3ccccc3)cc2)cc1OC | 3.52% (inactive) | -20.9%
55 | Cc1ccc(C)c(-c2nnc(NC(=O)C3COc4ccccc4O3)o2)c1 (configuration not stated) | 66.1% (active) | 90%
56 | CCCCCn1c(NCc2ccc(N(C)C)cc2)nc2ccccc21 | -0.00251% (inactive) | -15.7%
57 | CCN(CC)C(=S)NC(=O)c1ccc(Cl)cc1 | 0.912% (inactive) | 0.451%
58 | c1ccc(OCc2nn3c(-c4n[nH]c5c4CCC5)nnc3s2)cc1 | 99.1% (active) | 99.6%
59 | O=C(Oc1cccc2cccnc12)C(Cc1ccccc1)N1C(=O)C2C3CCC(C3)C2C1=O (configuration not stated) | 99.8% (active) | 101%
60 | CCCOc1ccc(Nc2cc(C)nc3ccc(Cl)cc23)cc1 | 101% (active) | 101%
61 | O=C(CCOc1ccccc1)Nc1nnc(-c2cc(Cl)ccc2Cl)o1 | 1.59% (inactive) | -1.65%
62 | CCOC(=O)COc1ccc2c(C)c(-c3ccc(OC)c(OC)c3)c(=O)oc2c1 | 10.3% (active) | 36.5%
63 | CC1=CC(C)(C)Nc2ccc(OC(=O)c3cccnc3)cc21 | 9.4% (active) | 36.8%
64 | Clc1ccc(C2=CC(c3ccc(Cl)cc3)n3nnnc3N2)cc1 (configuration not stated) | 43.4% (active) | 39.3%
65 | Cc1ccc(C)c(-c2nnc(NC(=O)C3=COCCO3)o2)c1 | -4.83% (inactive) | -2.72%
66 | COc1ccc(C(=O)Nc2nnc(C3=COCCO3)o2)cc1 | -1.74% (inactive) | -16.2%

Row | SMILES | inhibition [1] | inhibition [2]
67 | CCOC(=O)COc1ccc2ccccc2c1C=C(C)[N+](=O)[O-] | 24% (inactive) | 10.8%
68 | CC(C)c1ccc(Nc2nnc(SCC(=O)Nc3ncc(S(=O)(=O)c4ccc([N+](=O)[O-])cc4)s3)s2)cc1 | -1.44% (inactive) | -2.42%
69 | COc1ccccc1C(=O)Nc1nnc(-c2cc(C)ccc2C)o1 | -3.37% (inactive) | -7.24%
70 | COc1c(N2CCNC(C)C2)c(F)cc2c(=O)c(C(=O)O)cn(C3CC3)c12 (configuration not stated) | 99.5% (active) | 101%
71 | Cc1cc(Nc2cccc(Cl)c2)nc(NCc2ccccc2)n1 | 96.8% (active) | 90.6%
72 | COC(=O)CSc1ccnc2cc(Cl)ccc12 | 27% (active) | 74.4%
73 | O=C1N(c2ccc3c(c2)OCCO3)C(c2ccccc2)C1(F)F (configuration not stated) | 36.5% (active) | 75.8%
74 | Cc1ccn2c(-c3csc(Nc4ccccn4)n3)c(C)nc2c1 | 98.9% (active) | 100%
75 | Cc1cc(C(=O)Oc2ccc(Cc3ccccc3)cc2)ccc1[N+](=O)[O-] | 41.1% (active) | 39.3%
76 | Cc1ccc(-c2csc3nc(SCC(N)=O)n(-c4ccccc4)c(=O)c23)cc1C | 4.1% (inactive) | -0.946%
77 | c1ccc(CNc2nc(N3CCN(Cc4ccccc4)CC3)nc3ccccc23)cc1 | -2.6% (inactive) | -0.535%
78 | O=C(NCc1ccc2c(c1)OCO2)c1cnn2c1NC(c1cccs1)CC2C(F)(F)F (configuration not stated) | 100% (active) | 94.1%
79 | COC(=O)COc1ccc2c(-c3ccc(OC)cc3)cc(=O)oc2c1 | 97.7% (active) | 98.3%
80 | Cc1ccc(C)c(-c2nnc(NC(=O)C3CC3)o2)c1 | 51.8% (active) | 83.4%
81 | CC1CC(C)CN(C(=O)c2ccc(CNc3c(N4CCCC4)c(=O)c3=O)cc2)C1 (configuration not stated) | 97.5% (active) | 90%
82 | Cc1ccc(C)c(-c2nnc(NC(=O)c3ccc([N+](=O)[O-])o3)o2)c1 | 12.4% (inactive) | 1.93%
83 | Cc1ccc(NC(=S)c2ccccn2)cc1 | 101% (active) | 101%
84 | Cc1ccc(-c2c[n+](CC(=O)Nc3nc(-c4ccc(F)cc4)cs3)c3n2CCC3)cc1 | 15.8% (inactive) | 14.8%
85 | CC(=O)c1ccc(NCCC(=O)c2ccco2)cc1 | 17.6% (active) | 59.4%
86 | Cc1ccc(C(C)C)c(OCc2nn(CC(=O)c3ccc(OC(F)F)cc3)c3[n+]2CCCCC3)c1 | 100% (active) | 99.1%
